# High-throughput results as filed in PubChem.
# Rows were chosen to be rich in hits. Some 2% of all compounds tested hit in one or more screens of this group.
# IL-2 act: qHTS of IL-2 Activators; activation, % (series mostly up to about 46 µM); actives 0.065% (n = 360,000); IL-2 activation reporter assay, cell-based qHTS; stimulated with anti-CD3/CD4/CD28 beads; in transgenic mouse T cells; AID 652025, 2013; in the data active = activation above about 50%; inconclusive = mostly about 30% to 49%; note: 0% is about no effect
#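 EGFP and DsRed fluorescence is measured by plate cytometry in unstimulated transgenic mouse T cells exposed to compound for 60 minutes, then stimulated 18 hours at 37 degrees C with anti-CD3/anti-CD4 beads plus anti-CD28.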
# ClpP mod: qHTS Assay for Activators of ClpP | ATP-dependent Clp protease proteolytic subunit (Bacillus subtilis (strain 168)), P80244 | purified B. subtilis ClpP, FRET peptide cleavage, 20 min | Potency, µM (doses to about 57.5 µM), inactives show top-dose activity change, negative = active | actives 1.9% (n = 340,000) | AID 651965, 2013; active = well fitted falling curve with a large enough effect; inconclusive = small, poorly fitted or top-dose-only effect; inactive = no such curve, though single readings can be large or run the other way; note: potency is the fitted concentration of half-maximal effect; the source files actives as falling curves though it sought activators and does not explain the sign; nearly all actives have a fitted effect of over 65% in size
# Target sequence (P80244 whole entry, looked up): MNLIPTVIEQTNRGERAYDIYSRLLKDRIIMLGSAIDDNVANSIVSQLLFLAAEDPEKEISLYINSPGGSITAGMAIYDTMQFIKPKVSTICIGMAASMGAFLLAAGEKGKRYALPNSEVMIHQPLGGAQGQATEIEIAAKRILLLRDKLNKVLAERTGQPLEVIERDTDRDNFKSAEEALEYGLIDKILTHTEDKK
#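 Buffer: 100 mM Tris/HCl pH8, 100 mM KCl, 0.05% low protease BSA, 2.5% glycerol, 0.01% Tween-20. ClpP 10 microg/mL final; 20 min RT; delta FRET normalized to ADEP and DMSO controls.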
# NPSR antag: qHTS Assay for Antagonists of the Neuropeptide S Receptor: cAMP Signal Transduction; Q6W5P4; CHO-NPSR cells, cAMP TR-FRET, antagonist mode; Potency, µM (titrated, usually from 38.3 µM), for the others: top-dose activity change, negative = inhibition, usual class: inhibitors; actives 1% (n = 220,000); AID 1461, 2008; note: potency is the fitted concentration of half-maximal effect; % is set by controls: 0 for no effect and ±100 for the full control effect; nearly all actives have a fitted effect of over 50% in size
# Target sequence (Q6W5P4 whole entry, looked up): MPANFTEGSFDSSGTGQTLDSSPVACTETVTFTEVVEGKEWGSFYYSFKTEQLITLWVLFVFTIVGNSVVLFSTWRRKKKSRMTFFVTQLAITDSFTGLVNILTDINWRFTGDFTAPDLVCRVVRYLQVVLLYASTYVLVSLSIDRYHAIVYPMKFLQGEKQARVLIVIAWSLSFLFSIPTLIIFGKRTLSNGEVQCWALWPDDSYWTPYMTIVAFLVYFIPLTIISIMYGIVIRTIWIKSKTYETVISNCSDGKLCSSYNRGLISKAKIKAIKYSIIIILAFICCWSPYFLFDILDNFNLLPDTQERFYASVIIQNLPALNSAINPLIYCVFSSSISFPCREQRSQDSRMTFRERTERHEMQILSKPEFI
# PKM2 act: qHTS Assay for Activators of Human Muscle isoform 2 Pyruvate Kinase | Pyruvate kinase PKM (Homo sapiens), P14618 | purified PKM2, Kinase-Glo ATP luminescence, activation; response scale: 0% is enzyme alone, no compound | Potency, µM (titrated, usually from 57.5 µM), for the others: at the top dose activation, most hits filed as activators | actives 0.34% (n = 260,000) | AID 1631, 2009; note: potency is the fitted concentration of half-maximal effect; % is set by controls: 0 for no effect and ±100 for the full control effect; nearly all actives have a fitted effect of over 55% in size
#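 Purified hPK-M2 (>95%) run at intermediate activity with 0.1 mM ADP and 0.5 mM PEP in 50 mM imidazole pH 7.2, KCl, MgCl2; 1 h room temperature. ATP formed read by Kinase-Glo luminescence; normalized to uninhibited and no-enzyme controls.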
# Numbers without * were called inactive; ? = inconclusive; . = no result given; ! = a repeat was not active; [ ] = another dose, or the depositor's remark. Unless noted, calls come from the whole dose curve; as a rule, active = well fitted curve in the direction sought with a large enough effect; inconclusive = small, poorly fitted or top-dose-only effect, or another doubt; inactive = no such curve, though single readings can be large; an effect the other way counts as inactive or inconclusive.
SMILES,IL-2 act,ClpP mod,NPSR antag,PKM2 act
Cc1cccc(-n2c(/C=C/c3ccccc3O)nc3ccccc3c2=O)c1,.,-13%,.,.
CCCNc1oc(-c2cccc3ccccc23)nc1C#N,4,28µM*,-4%[46.1 µM],-4%
CCCCc1ccc(NC2=NCCCS2)cc1,-1,.,.,.
COC(=O)C1=C(c2ccc(OC)c(OC)c2)C[C@@H]2CC[C@H]1N2C(=O)N1CCCC1,1,-1%,.,.
CCN(CC(=O)Nc1ccccc1C(F)(F)F)C(=O)CCSc1ccc(F)cc1,-1,13µM*,.,.
CN(C)CCN(Cc1ccccc1)c1ccnc(N(C)C)c1C#N,0,32µM*,6%[46.1 µM],-1%
CCc1ccc(-n2c(O)c(C(C)=O)c(=O)[nH]c2=O)cc1 (tested in a mixture with another compound),-3,-3%,27%,-1%
COCCn1cc(C(=O)N2CCC3(CC2)OCCO3)c2c3ccccc3n(C)c2c1=O,4,20µM*,-4%[46.1 µM],-30%
CCc1ccc(N2C(=O)NC(=O)/C(=C\C=C\c3ccco3)C2=O)cc1,0,1%,10µM*,24%
O=C(c1cn(Cc2ccccc2)c2ccccc12)C1CC1,-1,0%,10µM*,4%
CCOC(=O)c1c(C)n(Cc2ccc(F)cc2)c2ccc(O)cc12,0,-4%,-30%,11µM*
O=c1[nH]c2ccccc2n1C1CCN(C(c2ccccc2OC(F)(F)F)c2nnnn2-c2ccc3c(c2)OCCO3)CC1 (stereo not given),0,1%,.,.
COC(=O)C1=C(c2ccc(OCc3ccccc3)cc2)C[C@@H]2CC[C@H]1N2C(=O)NCc1ccc(F)cc1,-4,-10%,.,.
Cc1oc(-c2cccs2)nc1CSCC(=O)N1CCC2(CC1)OCCO2,-2,1.4µM*,-1%[46.1 µM],5%
CCOc1cc(C2NCc3ccccc3-n3cccc32)ccc1O (stereo not given),-3,1%,-8%[46.1 µM],6%
COc1cccc(C2SCC(=O)Nc3c2c(C)nn3-c2ccc(C)c(Cl)c2)c1OC (stereo not given),.,-9%,.,.
CN1CCc2nc3sc(C#N)c(N)c3c(-c3cccs3)c2C1,4,-5%,13µM*,0%
FC(F)(F)c1ccc2c(c1)N(CCCN1CCN(CCCl)CC1)c1ccccc1S2,0,2%,7.9µM*,-1%
CCCC1(CC(C)C)C(=O)NC(=S)NC1=O,-1,28µM*,.,.
CC1=NN(c2ccccc2)C(=O)C1/C=C1\C(=O)NC(=O)N(c2cc(C)cc(C)c2)C1=O (stereo not given),0,25µM*,-5%[46.1 µM],11%
S=C(NCCc1ccccc1)N1Cc2cc(N3CCCCC3)ccc2-n2nncc2C1,0,32µM*,.,.
CCN(CC)c1ccc(N=Cc2c(O)n(CCC3=CCCCC3)c(=O)[nH]c2=O)cc1,-2,-1%,9%[46.1 µM],0%
S=c1[nH]nc(-c2ccco2)n1Cc1ccccc1,1,28µM*,-15%[46.1 µM],-3%
S=C(NCCc1ccccc1)N1Cc2ccccc2-n2nncc2C1,-4,0%,.,.
CCC1(CC)C(=O)NC(=O)N(CCc2ccccn2)C1=O,1,.,.,.
SMILES,IL-2 act,ClpP mod,NPSR antag,PKM2 act
c1ccc(-c2cc(-c3ccccc3)[n+](-c3ccccc3)c(-c3ccccc3)c2)cc1,-4,.,?,-8%
COc1ccc(Cl)cc1NC(=O)C1CCN(c2nnc(C)c3c(C)n(-c4ccccc4)nc23)CC1,.,28µM*,.,.
Cc1cc(NC(=O)c2cccn(Cc3cccc(Cl)c3)c2=O)no1,.,35µM*,.,.
CCC1(CC(C)C)C(=O)NC(=S)NC1=O,-3,1%,.,.
CN1CCc2cc(O)cc3c2[C@H]1Cc1ccc(O)c(O)c1-3,0,28µM*!,.,.
Cc1cccn2c(NCC3CCCO3)c(C(C)C)nc12 (stereo not given),-1,22µM*,3%[46.1 µM],-2%
CCOP(=O)(OCC)c1cc(C)c(O)c(C(C)(C)C)c1,-1,0%,16%,0%
O=C(N/N=C/C1C(=O)NC(=S)N(c2ccccc2)C1=O)c1cc(Br)c(O)c(Br)c1 (stereo not given),-1,.,-17%,-2%
N#CC1c2ccccc2-n2nncc2CN1C(=O)CCc1ccccc1 (stereo not given),1,0%,.,.
CN(C)C(=O)Oc1ccc(C(=O)c2ccccc2)cc1,-4,-2%,-9%[46.1 µM],3%
CCC(=O)c1cn(Cc2ccccc2)c2ccccc12,-4,0%,36%,-23%
O=C(CSc1ccc(-c2ccco2)nn1)Nc1ccccc1,0,0%,15%,14µM*
CC(=NCCC(c1ccccc1)c1ccccc1)c1c(O)n(C)c(=O)n(C)c1=O,-1,1%,-11%,9%
CN(C)c1ccc(N=Cc2c(O)n(CCC3=CCCCC3)c(=O)[nH]c2=O)cc1,206*,0%,1%[46.1 µM],-4%
CCOc1cc(-c2nc3c(C)cccn3c2NCC2CCCO2)ccc1O (stereo not given),0,14µM*,5%[7.67 µM],-1%
C[C@]1(O)CCC2C3CC[C@@H]4CC(=O)CC[C@]4(C)C3CC[C@@]21C (stereo not given in full),-1,1%,.,.
Nc1cccc2c1Cc1cc([N+](=O)[O-])ccc1-2,0,28µM*,.,.
CCOP(=O)(OCC)c1nc(-c2cccc3ccccc23)oc1NCc1ccccc1,1,?,?,-6%
Cc1cccc(C)c1-n1nnnc1C(c1cc2ccccc2o1)N1CCC(n2c(=O)[nH]c3ccccc32)CC1 (stereo not given),-1,2%,.,.
Cc1cc(C)c(-n2c(O)c(/C=N/NC(=O)c3ccncc3)c(=O)[nH]c2=O)c(C)c1,-1,.,2%,-4%
Cc1ccc(-c2cc(-c3ccc(C)cc3)[n+](C)o2)cc1,0,14µM*,8%,-2%
Cc1ccc(N=C(/N=C(\N)N[N+](=O)[O-])Nc2ccc(C)cc2)cc1,0,.,.,.
O=C(c1cccn2c(=O)c3cc(Cl)ccc3nc12)N1CCC2(CC1)OCCO2,-1,25µM*,-20%[46.1 µM],-9%
COc1cccc2c1cc([N+](=O)[O-])c1c(C(=O)O)cc3c(c12)OCO3,0,1%,.,.
CC(=NCc1ccc2c(c1)OCO2)c1c(O)n(Cc2ccccc2)c(=O)[nH]c1=O,0,-1%,-31%,25µM*
O=c1c(C=Nc2cccnc2Cl)c(O)n(CCCCl)c(=O)n1C1CCCCC1,0,.,10µM*,0%
c1ccc2nc(N3CCNCC3)ccc2c1,0,4%,8%[46.1 µM],.
CCOc1ccc2[nH]c(=O)c(CN(CCO)C3(c4nnnn4C4CCCCC4)CCCCC3)cc2c1,1,-30%,-20%[46.1 µM],-5%
